PubChem BioAssay (NCATS)
Inconclusive results are not listed. The source made the active and inactive calls. The call rests on the fitted dose curve; in most records, active means well fitted inhibition curve with a large enough effect in the signal ratio, with a control signal flat (not every such curve was filed as active); inconclusive means small, poorly fitted or top-dose-only effect, or effect the other way, or a change in a side signal; inactive means no such curve, though single readings can be large or run the other way; the % refers to the signal ratio. Peptide text beside a SMILES is read from it.

Target: Peroxisome proliferator-activated receptor delta (Homo sapiens) (UniProt Q03181)
Sequence (Q03181 whole entry, looked up): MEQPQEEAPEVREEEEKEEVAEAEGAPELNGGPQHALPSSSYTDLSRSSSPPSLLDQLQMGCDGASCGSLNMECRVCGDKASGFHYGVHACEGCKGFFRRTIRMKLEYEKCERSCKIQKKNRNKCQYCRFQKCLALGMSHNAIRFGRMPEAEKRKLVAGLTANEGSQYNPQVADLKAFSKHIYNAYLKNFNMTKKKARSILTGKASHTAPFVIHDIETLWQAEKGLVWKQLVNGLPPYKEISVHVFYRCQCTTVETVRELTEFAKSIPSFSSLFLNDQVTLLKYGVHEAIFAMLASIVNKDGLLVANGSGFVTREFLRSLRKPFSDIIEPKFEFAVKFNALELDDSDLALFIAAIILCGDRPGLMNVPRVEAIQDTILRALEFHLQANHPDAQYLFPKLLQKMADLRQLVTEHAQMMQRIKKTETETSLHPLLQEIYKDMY
Experiment: qHTS assay for small molecule antagonists of peroxisome proliferator-activated receptor delta signaling (AID 588535)
Conditions: HEK293T PPARd-UAS-bla, beta-lactamase FRET ratio, 18 h; series mostly up to 76.7 µM; activity change, negative = inhibition: at the top concentration
Excerpt: NIH Chemical Genomics Center [NCGC] U.S. Environmental Protection Agency [EPA] National Institutes of Environmental Health Sciences [NIEHS] National Toxicology Program [NTP] NCGC Assay Overview The Peroxisome proliferator-activated receptors (PPARs) are lipid-activated transcription factors of the nuclear receptor superfamily with three distinct subtypes namely PPAR alpha, PPAR delta (also called PPAR beta) and PPAR gamma. All these subtypes heterodimerizes with Retinoid X receptor (RXR) and have different physiological functions. […] This role of PPAR delta implicates the potential use of its ligands in the treatment of metabolic disorders.
NCGC Assay Protocol Summary Using a beta-lactamase reporter-gene under control Peroxisome Proliferator-Activated Receptor delta (PPAR-delta) response element, a cell-based assay [GeneBLAzer (PPAR-delta-UAS-bla assay developed by Invitrogen] was used to measure PPAR-delta ligands signaling. GeneBLAzer PPAR-delta-UAS-bla HEK293T cells were used with assay medium containing 2% charcoal/dextran FBS. The assay was performed in clear bottom black Greiner 1536-well plates. Library compounds were measured for their ability to inhibit the reporter gene activity. Compounds were screened in a titration series in 1536-well format. The fluorescence intensity (405 nm excitation, 460/530 nm emission) was measured using an EnVision plate reader. […] Concentration-response titration points for each compound were fitted to the Hill equation yielding concentrations of half-maximal inhibition (IC50) and maximal response (efficacy) values. qHTS protocol for PPAR-delta beta-lactamase assay in antagonist mode [Step] [Parameter] [Value] [Description] 1. Reagent; 5 uL; 4000 cells/well 2. Incubation; 37 C for 5 hrs 3. Compounds; 23 nL; 0.59 nM to 92 uM 4. […] Incubation; 37 C for 18 hrs 7. Detection reagent; 1 uL of CCF4-dye 8. Incubation; RT for 2 hrs 9. Detection; Fluorescence; Envision plate reader

| Structure (SMILES) | outcome | activity change, negative = inhibition |
| --- | --- | --- |
| CS(=O)(=O)OCCCCOS(C)(=O)=O | inactive | – |
| COc1cc(OC)c(C(=O)CCCN2CCCC2)c(OC)c1 | – | 5.72% (inactive) |
| Cc1ccc(C)c(OCCCC(C)(C)C(=O)O)c1 | – | 6.2% (inactive) |
| c1ccc2[nH]c(-c3cscn3)nc2c1 | – | -13.8% (inactive) |
| COc1c2occc2cc2ccc(=O)oc12 | – | 14.9% (inactive) |
| CCCc1cc(=O)[nH]c(=S)[nH]1 | inactive | – |
| COC(=O)[C@H](Cc1ccccc1)NC(=O)[C@@H](N)CC(=O)O (H-Asp-Phe-OMe) | inactive | – |
| CCc1nc(N)nc(N)c1-c1ccc(Cl)cc1 | – | -21.7% (inactive) |
| NS(=O)(=O)c1cc(C(=O)O)c(NCc2ccco2)cc1Cl | inactive | – |
| CCCCC(CC)COC(=O)C(C#N)=C(c1ccccc1)c1ccccc1 (stereo not given) | – | -12.3% (inactive) |
